Tau ThT inhib – tau fibrillization inhibition (ThT binding); recombinant tau K18 P301L, heparin-induced fibrillization, ThT fluorescence; Potency, µM (highest dose often 57.4 µM), for inactives: at the top dose activity, negative = inhibition, usual class: inhibitors; 270,000 compounds, 2.1% hits; active means well fitted curve in the direction sought with a large enough effect; inconclusive means small, poorly fitted or top-dose-only effect, or another doubt; inactive means no such curve, though single readings can be large; an effect the other way counts as inactive or inconclusive; further: nearly all actives have a fitted effect of over 55% in size
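Using a mix of unlabeled (15 uM) and Alexa 594-labeled (0.24 uM) tau K18 P301L, heparin-triggered fibrillization over 6 hr at 37 C was scored by ThT fluorescence.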
JMJD2E inh – inhibitors of human JMJD2E histone demethylase; Potency, µM (doses to about 57.1 µM), for inactives: top-dose activity change, negative = inhibition, actives largely listed as inhibitors; AID 2147; JMJD2E catalytic domain, FDH-coupled NADH fluorescence (FDH is formaldehyde dehydrogenase); 230,000 compounds, 1.6% hits;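 further: 0% = wells with enzyme and -100% = buffer wells without enzyme; nearly all actives have a fitted effect of over 50% in size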
Tau fluor cs – counter-screen for tau fibril formation inhibitors | tau K18 P301L (four-repeat tau fragment) Alexa594 fluorescence, heparin fibrillization | Potency, µM (series often up to 57.7 µM), for inactives: at the top dose activity change, negative = decrease | 280,000 compounds, 0.93% hits; active means well fitted curve in the direction sought with a large enough effect; inconclusive means small, poorly fitted or top-dose-only effect, or another doubt; inactive means no such curve, though single readings can be large; an effect the other way counts as inactive or inconclusive; further: nearly all actives have a fitted effect of over 55% in size
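Human K18 P301L tau (15 uM unlabeled plus 0.24 uM Alexa 594-labeled, final) in 100 mM sodium acetate pH 7 was mixed with compound and 20 uM heparin and incubated 6 hr at 37 C.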
ALDH1A1 inh – inhibitors of human aldehyde dehydrogenase 1A1; P00352; Purified ALDH1A1, NADH fluorescence, propionaldehyde substrate; Potency, µM (titrated, usually from 75.3 µM), for the others: top-dose activity, negative = inhibition, most hits filed as inhibitors; 220,000 compounds, 7.3% hits; AID 1030;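 further: plate controls were no enzyme wells and a reference inhibitor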
Target sequence (P00352 whole entry, looked up): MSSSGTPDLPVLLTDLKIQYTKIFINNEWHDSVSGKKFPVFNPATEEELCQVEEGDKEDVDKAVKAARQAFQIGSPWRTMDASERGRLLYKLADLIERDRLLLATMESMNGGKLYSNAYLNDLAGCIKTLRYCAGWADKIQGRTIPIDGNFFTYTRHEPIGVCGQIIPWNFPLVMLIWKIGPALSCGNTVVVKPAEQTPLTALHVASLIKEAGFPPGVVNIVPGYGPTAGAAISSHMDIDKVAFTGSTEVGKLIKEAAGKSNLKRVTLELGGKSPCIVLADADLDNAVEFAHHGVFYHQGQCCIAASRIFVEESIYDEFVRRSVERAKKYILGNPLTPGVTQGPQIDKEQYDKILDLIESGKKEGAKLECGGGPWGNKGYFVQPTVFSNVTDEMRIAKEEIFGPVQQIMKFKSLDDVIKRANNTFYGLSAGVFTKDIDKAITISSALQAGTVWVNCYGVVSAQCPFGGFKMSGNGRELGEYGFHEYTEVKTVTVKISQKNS
HPGD inh – inhibitors of human 15-hydroxyprostaglandin dehydrogenase (HPGD). Potency, µM, without a hit: top-dose activity change, negative = inhibition, most hits filed as inhibitors. AID 894. purified HPGD, NADH fluorescence kinetic, PGE2 substrate. 150,000 compounds, 4.3% hits. P15428
Target sequence (P15428 whole entry, looked up): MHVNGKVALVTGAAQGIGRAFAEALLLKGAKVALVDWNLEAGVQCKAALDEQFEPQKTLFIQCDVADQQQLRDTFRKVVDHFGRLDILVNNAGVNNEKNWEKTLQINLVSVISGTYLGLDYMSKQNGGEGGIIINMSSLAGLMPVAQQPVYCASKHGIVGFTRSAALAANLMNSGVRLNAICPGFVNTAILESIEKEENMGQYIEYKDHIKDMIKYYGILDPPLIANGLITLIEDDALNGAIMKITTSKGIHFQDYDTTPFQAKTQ
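NADH formation kinetics: reaction with 30 uM PGE2 and 1 mM NAD+ (final), 20 nM enzyme, Tris-HCl pH 8 with Tween 20, after 15 min compound preincubation at room temperature. Fluorescence change, last versus first of five reads.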
Tau fibril FP – blocks human tau fibril formation measured by polarization; P10636; K18 P301L tau heparin fibrillization, Alexa594 FP, 6 h; Potency, µM (titrated, usually from 57.7 µM), inactives show at the top dose activity, negative = inhibition, most hits filed as inhibitors; 280,000 compounds, 0.39% hits; active means well fitted curve in the direction sought with a large enough effect; inconclusive means small, poorly fitted or top-dose-only effect, or another doubt; inactive means no such curve, though single readings can be large; an effect the other way counts as inactive or inconclusive; further: nearly all actives have a fitted effect of over 55% in size
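Read-out: fluorescence polarization of Alexa 594-labeled tau (0.24 uM), 555 nm excitation, 632 nm emission. Mixtures held 15 uM unlabeled K18 P301L, compound and 20 uM heparin, pH 7 acetate buffer, incubated 6 hr at 37 C.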
Numbers without * were called inactive; ? = inconclusive; nt = no result shown; [ ] = dose if it differs, or a comment. The list is not random: actives were taken first. Their share in the collection is about 9.9%. Unless noted, the call rests on the fitted dose curve; in most records, active means well fitted inhibition curve with a large enough effect (not every such curve was filed as active); inconclusive means small, poorly fitted or top-dose-only effect, or another doubt; inactive means no such curve, though single readings can be large or run the other way. Unless noted, on the % scale 0 is the no-effect control and ±100 the full control effect; potency means the concentration at half of the fitted maximal effect.

SMILES	Tau ThT inhib	JMJD2E inh	Tau fluor cs	ALDH1A1 inh	HPGD inh	Tau fibril FP
CCOc1ccc(S(=O)(=O)N(C)c2ccc(OCC(=O)NCc3ccc(C(=O)OC)cc3)cc2)cc1	-13.4%	-0.2%	-19.2%	?	nt	6.2%
CC1(C)C(=O)N(CC(=O)Nc2ccc(OC(F)(F)F)cc2)c2ccccc21	0.0%	nt	-28.0%	nt	nt	-15.4%
C[C@@H](CNC1CCCCC1)OC(=O)c1ccccc1	nt	2.7%[25.5 µM]	nt	1.3%[20.9 µM]	-8.3%	nt
CCOC(=O)c1c(-c2ccc(C)o2)csc1NC(=S)NC(=O)c1cccs1	?	-15.8%	?	17.8µM*	?	?
O=S(=O)(c1cnc(Cl)c(Br)c1)N1CCN(c2ncccn2)CC1	17.9%	1.9%	15.7%	0.355µM*	nt	-2.1%
CCC1C(=O)N=C(SCC(=O)NC2CCCCC2)NC1=O (stereo unspecified)	?	-8.7%	-9.7%	25.1µM*	nt	-13.3%
Cc1ccc(C)c(S(=O)(=O)N2C(=S)NC(=O)C2CC(C)C)c1 (stereo unspecified)	-12.2%	6.8%	-8.1%	-5.0%	-0.1%	-1.7%
C=C(C)COc1ccc(-c2[nH]ncc2Oc2ccccc2OCC)c(O)c1	?	-3.5%	3.98µM*[quencher]	1.58µM*	17.8µM*	?
O=C(CCSCc1ccccc1Cl)NCc1ccco1	-5.6%	2.8%	-9.6%	-8.8%	nt	-1.9%
COC(=O)NC1C=CCCC1C(C)=O (stereo unspecified)	1.0%	6.1%	-9.9%	-2.8%	-3.6%	?
C=CCn1c(C)cc(C2=NNC(=NCc3ccccc3)SC2)c1C	?	?	?	?	nt	3.5%
Cc1[nH]c2ccccc2c1/C=N/Nc1ccccc1[N+](=O)[O-]	1.78µM*	-8.8%	2µM*[quencher]	-10.1%	nt	?
COc1ccc2[nH]cc(C(=O)CN3CCCCC3)c2c1	-4.6%	5.2%	-1.4%	-15.7%	-12.3%	-2.5%
Cc1cc([N+](=O)[O-])nn1CC(=O)NCc1nc2ccccc2[nH]1	?	-4.1%	-12.6%	1.6%	nt	8.8%
Cc1cccc(C(=O)Oc2c(Sc3ccccc3)c(C)nn2C(C)(C)C)c1	-12.2%	nt	-12.9%	nt	nt	-5.9%
O=C(O)c1ccc(-c2nc3ccccc3s2)o1	8.3%	?	1.3%	nt	nt	-3.4%
COc1cc(C(=O)OCCN2CCCCC2)ccc1O	-7.6%	-2.2%	-4.6%	12.2%	0.3%	3.2%
O=C(N=Nc1c(O)[nH]c2ccc([N+](=O)[O-])cc12)c1ccccc1[N+](=O)[O-]	?	-2.7%	?	nt	nt	5.0%
O=C(Nc1cccc(Cl)c1)c1cc(N=Nc2ccc([N+](=O)[O-])cc2Cl)ccc1O	0.891µM*	-15.8%	1.12µM*[quencher]	?	nt	8.91µM*
CCn1c(=NC(=O)CN2C(=O)CCC2=O)sc2c(C)cc(C)cc21	2.5%	-1.4%	-1.7%	-7.6%	14.1µM*	-2.4%
Cc1ccc(/C=C2\NC(=S)NC2=O)cc1[N+](=O)[O-]	?	11.6%	-9.7%	-9.7%	nt	-0.5%
O=[N+]([O-])c1ccc(S(=O)(=O)CC(CN2CCCCC2)N2CCCCC2)cc1 (stereo unspecified)	?	-2.6%	-16.2%	7.08µM*	nt	-9.3%
CCOC(=O)c1cnn(-c2ncnc3sc4c(c23)CCC4)c1N	?	3.3%	-13.5%	3.3%	7.94µM*	2.4%
COc1ccc2cc3c(N)nn(C(=O)Cc4c[nH]c5ccccc45)c3nc2c1	nt	1.5%	20µM*[quencher]	nt	nt	3.1%
CCCC(=O)c1c[nH]c(C(=O)NCc2cccnc2)c1	6.7%	4.9%	12.0%	28.2µM*	nt	9.0%
SMILES	Tau ThT inhib	JMJD2E inh	Tau fluor cs	ALDH1A1 inh	HPGD inh	Tau fibril FP
CC(=O)c1c(C)[nH]c(C(=O)CN2C(=O)NC(CCc3ccccc3)C2=O)c1C (stereo unspecified)	-20.5%	-5.9%	-24.7%	0.3%	nt	5.6%
N#C/C(=N\Nc1cccc(C(F)(F)F)c1)C(=O)c1csc(-c2cccnc2)n1	4.47µM*	-7.5%	-15.2%	nt	nt	9.8%
O=C1C=CC(=O)C(C2=C3C(=O)N(CCc4ccccc4)CC(=O)N3CCC2)=C1	15.8µM*	?	?	2.24µM*	1.58µM*	?
CCc1nnc2c3ccccc3nc(Nc3ccccc3OC)n12	-5.4%	nt	-13.6%	nt	nt	?
Nc1cc(Cl)ccc1Oc1ccccc1	-1.1%	4.6%	-7.4%	4.7%	-12.1%	-0.9%
Cc1ccc(NC(=S)NNc2ccc([N+](=O)[O-])cc2S(=O)(=O)Nc2ccccc2C(=O)O)cc1C	7.94µM*	?	?	?	?	?
Cc1ccc(CCNC(=O)CCn2nc(-c3ccc(C)cc3)ccc2=O)cc1	-14.3%	nt	-19.2%	nt	nt	5.0%
COC(=O)c1ccc(N2NC(=O)/C(=C/c3ccc(-c4ccc(Cl)c(C(=O)O)c4)o3)C2=O)cc1	6.31µM*	-26.1%	?	8.91µM*	nt	?
O=[N+]([O-])c1c(NCCCO)cc(Sc2nc3ccccc3s2)c2nonc12	2.24µM*	-2.2%	?	15.8µM*	2.82µM*	-20.8%
CCOc1ccc(C(=O)Nc2ccc3nc(Nc4cccc(C(F)(F)F)c4)cc(C)c3c2)cc1OCC	?	nt	3.55µM*[quencher]	nt	nt	-7.9%
Fc1ccc(/C=N/n2cnn(Cc3ccccc3Cl)c2=S)cc1	-6.3%	-17.7%	-27.2%	20µM*	nt	-14.0%
COc1ccc(Cl)cc1NC(=O)N1CCN(S(=O)(=O)c2ccc3c(ccn3C)c2)CC1	10.0%	nt	-12.2%	nt	nt	-15.7%
C=C(C)COc1ccc(-c2n[nH]c(C)c2-c2ccc(OC)c(OC)c2)c(O)c1	-9.5%	?	14.1µM*[quencher]	nt	nt	-10.5%
NS(=O)(=O)c1cc(C(=O)OCC(=O)c2ccccc2)c(Cl)cc1Cl	-1.9%	-5.4%	-9.8%	15.8µM*	nt	-9.2%
c1ccc(CSc2ccc(-c3ccco3)nn2)cc1	-17.8%	-11.1%	-9.0%	39.8µM*	-18.4%	-2.0%
COCCNC(=O)C(c1ccncc1)N(Cc1ccccc1)C(=O)Cn1nnc2ccccc21 (stereo unspecified)	0.0%	?	2.6%	-3.1%	nt	-0.3%

Screening results as filed in PubChem BioAssay.
